These results are taken from PubChem BioAssay (Tox21).

Results filed as inconclusive are left out. A number with no mark means an inactive call. Activity calls are given as the source filed them. The call rests on the fitted dose curve.
On the % scale 0 is the no-effect control and ±100 the full control effect.

The experiment is described as follows: qHTS assay for small molecule agonists of the antioxidant response element (ARE) signaling pathway - cell viability counter screen (AID 743203). Further: nearly all actives have a fitted effect of over 55% in size. The conditions noted are these: ARE-bla HepG2 viability, CellTiter-Glo luminescence, 16 h; series mostly up to 73.3 µM. From the text:
National Center for Advancing Translational Sciences [NCATS]
NIH Chemical Genomics Center [NCGC]
U.S. Environmental Protection Agency [EPA]
National Institutes of Environmental Health Sciences [NIEHS]
National Toxicology Program [NTP]
U.S. Food and Drug Administration [FDA]
Oxidative stress has been implicated in the pathogenesis of a variety of diseases ranging from cancer to neurodegeneration. The antioxidant response element (ARE) signaling pathway plays an important role in the amelioration of oxidative stress. The CellSensor ARE-bla HepG2 cell line (Invitrogen) can be used for analyzing the Nrf2/antioxidant response signaling pathway. Nrf2 (NF-E2-related factor 2) and Nrf1 are transcription factors that bind to AREs and activate these genes. The CellSensor ARE-bla Hep G2 cell line contains a beta-lactamase reporter gene under control of the Antioxidant Response Element (ARE) stably integrated into HepG2 cells. The activation of the report gene under culture conditions can be detected by fluorescence intensity. This cell line has been used to screen the Tox21 10K compound library to identify agonists that induce oxidative stress. The cytotoxicity of the Tox21 compound library against the ARE-bla cell line was tested in parallel by measuring the cell viability using CellTiter-Glo assay (Promega, Madison, WI) in the same wells.
Tox21 Assay Protocol Summary:
ARE-bla HepG2 cells were dispensed at 2,000 cells/5 ul/well in 1536-well white wall/solid bottom plates using a Multidrop Combi (ThermoFisher Scientific, Waltham, MA) dispenser. After the assay plates were incubated at 37C/5% CO2 for 5 hrs, 23 nL of compounds dissolved in DMSO, positive controls or DMSO only was transferred to the assay plate by a pintool work station (Kalypsys, San Diego, CA). The plates were incubated at 37C/5% CO2 for 16 hrs, followed by addition of 4 ul/well of CellTiter-Glo reagent into the assay plates using a Flying Reagent Dispenser (Aurora Discovery, San Diego, CA). After 30 min incubation at room temperature, the luminescence intensity in the assay plates was measured using a ViewLux (PerkinElmer, Shelton, CT) plate reader.
(Quantitative high-throughput screening tests each substance at several concentrations.)
For the compound `C=CCOc1c(Br)cc(Br)cc1Br`, the outcome was inactive.
On the same count and under the same terms, next, `CCOC(=O)C(=O)c1csc(NC=O)n1`: “inactive”.
In the case of `OC[C@@H](O)[C@H](O)[C@@H](O)[C@@H](O)CO`, the compound was classed as inactive.
Still for that read-out and setting: next, `CCCOCCOCCOCCO`: “inactive”; `Nc1ccc(C(=O)OCC(O)CO)cc1` (stereo not given): “inactive”.
Turning to `O=C(O)Cc1cccc(-c2cc(CCCCCCc3ccc(O[C@H]4O[C@H](CO)[C@@H](O)[C@H](O)[C@@H]4O)c(-c4cccc(CC(=O)O)c4)c3)ccc2O[C@H]2O[C@H](CO)[C@@H](O)[C@H](O)[C@@H]2O)c1`, the viability change, negative = cytotoxic was -4.49% [at 0.756 µM].
Regarding `COC(OC)C(C)c1ccccc1` (stereo not given), the result was inactive.
Still for that read-out and setting: next, `Cc1ccc2c(c1)c1c3n2CCNC3CCC1` (stereo not given): “inactive”; `CCCCCCCCCCC`: “inactive”.
Consider `CCCCCC(=O)OCC`, for which the compound was classed as inactive.
Same read-out and setting: next, `CC(=O)c1ccc2c(c1)CCCC2`: “inactive”; `C[C@H](CCC(=O)O)[C@H]1CC[C@H]2[C@@H]3[C@H](O)C[C@@H]4C[C@H](O)CC[C@]4(C)[C@H]3C[C@H](O)[C@]12C`: “inactive”; `O=C1c2ccccc2-c2ccccc21`: “inactive”.
On to `OCCCCCCCl`, for which the compound was classed as inactive.
Still for that read-out and setting: next, `CC(=O)OC(C)(C)Cc1ccccc1`: “inactive”.
As for `O=c1[nH]c(=O)c2[nH]c(=O)[nH]c2[nH]1`, the viability change, negative = cytotoxic is 8.26% [at 8.36 µM].
With `C[C@H]1O[C@H](O[C@H]2[C@H](O)[C@@H](O)[C@@H](O[C@H]3[C@H](O)[C@@H](O)[C@H](O)O[C@@H]3CO)O[C@@H]2CO)[C@H](O)[C@@H](O)[C@@H]1N[C@H]1C=C(CO)[C@@H](O)[C@H](O)[C@H]1O`, the call was inactive.
As for `CCN(Cc1cccc(S(=O)(=O)O)c1)c1ccccc1`, the result was inactive.
On the same count and under the same terms, next, `CCOC(=O)C(C)(C)C`: “inactive”; `CCOC(=O)CCc1ccccc1`: “inactive”; `C[CH2][Ge]([Cl])([CH2]C)[CH2]C`: “inactive”.
Still for that read-out and setting: next, `C[C@@H]1C[C@H]2[C@@H]3C[C@H](F)C4=CC(=O)C=C[C@]4(C)[C@@]3(F)[C@@H](O)C[C@]2(C)[C@@]1(O)C(=O)CO`: “inactive”.
Consider `CC(=O)N(CC(O)CO)c1c(I)c(C(=O)NCC(O)CO)c(I)c(C(=O)NCC(O)CO)c1I` (stereo not given), for which the compound was classed as inactive.
On the same count and under the same terms, as for `C=C(C)[C@@H]1CC[C@@H](C)C[C@@H]1O`, the entry is “inactive”.
Same read-out and setting: as for `COc1ccc(OC)c(NC(=O)CC(C)=O)c1`, the entry is “inactive”; as for `CCOC(=O)CC#N`, “inactive”; as for `CCCCCC1CCCC(=O)O1` (stereo not given), “inactive”.
For `COc1cc2c3cc1Oc1cc(ccc1O)C[C@@H]1c4c(cc(OC)c(O)c4Oc4ccc(cc4)C[C@@H]3N(C)CC2)CC[N+]1(C)C`, the call was inactive.
On the same count and under the same terms, next, `O=c1cc(O)c(Cl)c[nH]1`: “inactive”; `CC(C)COC(=O)COc1ccc(Cl)cc1Cl`: “inactive”.
Same read-out and setting: as for `C=C(C)C(=O)OC`, the entry is “inactive”; as for `C=CCOCC(CO)(COCC=C)COCC=C`, “inactive”; as for `NC(Cc1c[nH]c2ccccc12)C(=O)O` (stereo not given), “inactive”.
In the case of `COC(/C=C(\C)CCC=C(C)C)OC`, the compound was classed as inactive.
Same read-out and setting: as for `O=C(COCCOCCOCC(=O)Nc1c(I)cc(I)c(C(=O)O)c1I)Nc1c(I)cc(I)c(C(=O)O)c1I`, the entry is “inactive”.
`Nc1ccc(S(=O)(=O)Nc2ccccn2)cc1`: the outcome was inactive.
`NC(=O)C1(N2CCCCC2)CCN(CCCC(=O)c2ccc(F)cc2)CC1`: the compound was classed as inactive.
Turning to `CC1(N)CCC(C(C)(C)N)CC1` (stereo not given), the result was inactive.
The same measure, in the same setting: as for `CCC1Nc2cc(Cl)c(S(N)(=O)=O)cc2S(=O)(=O)N1` (stereo not given), the entry is “inactive”; as for `CCCCOC(=O)C(C)OC(=O)CCC` (stereo not given), “inactive”.
